We go through seven compounds from the supplement of paper PMC11732987, “Enantioselective OTUD7B fragment discovery through chemoproteomics screening and high-throughput optimisation” (Communications Chemistry, 2025).

Common to all, as to test: log2 ratio of Biotin-Ahx-Ub-VS probe labelling (fragment/DMSO); higher = less target engagement (more negative = stronger competition), active = hit call of the paper (q ≤ 0.05, log2 ratio ≤ -1)
Common to all, as to settings: compound concentration: 200 uM; treatment time: 3 h

One test addresses T1, OTUD6B (UniProt Q8N6M0).
T1 sequence (whole entry): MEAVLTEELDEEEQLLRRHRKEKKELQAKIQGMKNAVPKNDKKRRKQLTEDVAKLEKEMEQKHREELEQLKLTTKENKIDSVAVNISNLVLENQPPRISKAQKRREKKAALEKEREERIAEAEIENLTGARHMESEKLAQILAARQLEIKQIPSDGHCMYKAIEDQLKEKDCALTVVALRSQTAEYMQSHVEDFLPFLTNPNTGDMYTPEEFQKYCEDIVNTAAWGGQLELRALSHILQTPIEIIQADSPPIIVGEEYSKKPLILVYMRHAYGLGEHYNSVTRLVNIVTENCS
In a few lines:
(§1)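 Triplicate samples of HEK293T lysate, 495 µg each, received fragment at 200 µM or vehicle for 3 h, followed by Biotin-Ahx-Ub-VS (0.5 µM final) for 1 h. After NeutrAvidin enrichment of labelled DUBs and LysC/trypsin digestion, peptides were run by diaPASEF LC-MS/MS. The values are average log2 fragment/vehicle ratios from global-median-normalised Spectronaut label-free quantities, tested by unpaired t-test on proteins having ≥2 unique peptides.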

A further test has as its target T2, OTUD7B (UniProt Q6GQQ9).
T2 sequence (whole entry): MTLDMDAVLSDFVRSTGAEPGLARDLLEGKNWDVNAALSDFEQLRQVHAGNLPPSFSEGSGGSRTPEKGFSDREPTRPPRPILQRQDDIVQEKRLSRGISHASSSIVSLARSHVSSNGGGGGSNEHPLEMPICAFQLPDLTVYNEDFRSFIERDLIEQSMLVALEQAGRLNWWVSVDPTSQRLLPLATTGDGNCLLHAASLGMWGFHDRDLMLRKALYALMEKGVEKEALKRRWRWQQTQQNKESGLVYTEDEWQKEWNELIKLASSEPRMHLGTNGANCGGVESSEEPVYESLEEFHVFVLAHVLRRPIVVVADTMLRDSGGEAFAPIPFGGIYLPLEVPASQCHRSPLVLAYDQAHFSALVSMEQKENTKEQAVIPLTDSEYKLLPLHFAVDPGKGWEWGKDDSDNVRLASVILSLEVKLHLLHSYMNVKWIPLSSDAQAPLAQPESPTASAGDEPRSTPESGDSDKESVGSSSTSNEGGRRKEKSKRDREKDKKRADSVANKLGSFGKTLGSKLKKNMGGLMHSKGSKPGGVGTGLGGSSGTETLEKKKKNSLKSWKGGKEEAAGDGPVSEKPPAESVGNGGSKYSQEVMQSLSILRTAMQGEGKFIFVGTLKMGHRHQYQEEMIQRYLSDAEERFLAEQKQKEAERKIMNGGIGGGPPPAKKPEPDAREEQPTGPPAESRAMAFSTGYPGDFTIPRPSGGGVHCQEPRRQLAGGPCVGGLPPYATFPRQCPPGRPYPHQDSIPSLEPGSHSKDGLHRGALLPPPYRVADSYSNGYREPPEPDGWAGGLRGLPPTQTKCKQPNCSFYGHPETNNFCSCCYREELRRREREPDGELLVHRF
In a few lines:
as §1

The target of another test is PRPF8 (UniProt Q6P2Q9). In a few lines:
as §1

The next test deals with T3, PSMD7 (UniProt P51665).
T3 sequence (whole entry): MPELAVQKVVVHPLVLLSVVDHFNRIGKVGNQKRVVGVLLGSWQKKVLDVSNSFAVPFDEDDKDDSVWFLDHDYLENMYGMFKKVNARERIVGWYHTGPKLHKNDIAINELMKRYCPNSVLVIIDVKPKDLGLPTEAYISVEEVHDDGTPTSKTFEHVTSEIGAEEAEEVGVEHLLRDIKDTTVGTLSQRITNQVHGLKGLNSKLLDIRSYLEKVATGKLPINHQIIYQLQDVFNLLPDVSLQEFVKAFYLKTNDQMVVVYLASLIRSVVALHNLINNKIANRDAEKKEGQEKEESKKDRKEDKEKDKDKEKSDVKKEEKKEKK
In a few lines:
as §1

The target in the next test is UCHL1 (UniProt P09936). In outline: as §1
Chain of UCHL1 (P09936 whole entry, looked up): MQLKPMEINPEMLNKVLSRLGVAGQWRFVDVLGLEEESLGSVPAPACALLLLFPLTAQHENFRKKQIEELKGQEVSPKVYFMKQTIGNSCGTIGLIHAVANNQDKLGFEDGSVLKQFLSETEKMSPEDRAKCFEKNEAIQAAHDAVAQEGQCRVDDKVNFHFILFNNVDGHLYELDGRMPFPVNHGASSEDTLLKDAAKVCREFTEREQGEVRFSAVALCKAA
The target of a further test is T4, UCHL3 (UniProt P15374).
T4 sequence (whole entry): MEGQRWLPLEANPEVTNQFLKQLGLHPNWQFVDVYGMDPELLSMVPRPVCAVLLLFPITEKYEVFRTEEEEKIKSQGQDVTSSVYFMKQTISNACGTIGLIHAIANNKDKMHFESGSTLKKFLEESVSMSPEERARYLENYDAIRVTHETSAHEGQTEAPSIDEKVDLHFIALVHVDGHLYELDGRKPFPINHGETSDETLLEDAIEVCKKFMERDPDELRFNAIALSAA
In outline: as §1

In a further test the target is T5, UCHL5 (UniProt Q9Y5K5).
T5 sequence (whole entry): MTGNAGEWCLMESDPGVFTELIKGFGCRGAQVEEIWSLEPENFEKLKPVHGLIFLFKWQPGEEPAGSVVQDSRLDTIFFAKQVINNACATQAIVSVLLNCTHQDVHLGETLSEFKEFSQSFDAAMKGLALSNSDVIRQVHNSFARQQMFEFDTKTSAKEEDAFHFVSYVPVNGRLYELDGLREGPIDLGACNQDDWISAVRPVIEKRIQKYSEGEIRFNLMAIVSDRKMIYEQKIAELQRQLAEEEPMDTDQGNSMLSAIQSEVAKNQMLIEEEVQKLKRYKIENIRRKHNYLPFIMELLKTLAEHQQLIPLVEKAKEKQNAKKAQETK
In a few lines: as §1

For the next test, the target named is USP10 (UniProt Q14694). In a few lines: as §1
Chain of USP10 (Q14694 whole entry): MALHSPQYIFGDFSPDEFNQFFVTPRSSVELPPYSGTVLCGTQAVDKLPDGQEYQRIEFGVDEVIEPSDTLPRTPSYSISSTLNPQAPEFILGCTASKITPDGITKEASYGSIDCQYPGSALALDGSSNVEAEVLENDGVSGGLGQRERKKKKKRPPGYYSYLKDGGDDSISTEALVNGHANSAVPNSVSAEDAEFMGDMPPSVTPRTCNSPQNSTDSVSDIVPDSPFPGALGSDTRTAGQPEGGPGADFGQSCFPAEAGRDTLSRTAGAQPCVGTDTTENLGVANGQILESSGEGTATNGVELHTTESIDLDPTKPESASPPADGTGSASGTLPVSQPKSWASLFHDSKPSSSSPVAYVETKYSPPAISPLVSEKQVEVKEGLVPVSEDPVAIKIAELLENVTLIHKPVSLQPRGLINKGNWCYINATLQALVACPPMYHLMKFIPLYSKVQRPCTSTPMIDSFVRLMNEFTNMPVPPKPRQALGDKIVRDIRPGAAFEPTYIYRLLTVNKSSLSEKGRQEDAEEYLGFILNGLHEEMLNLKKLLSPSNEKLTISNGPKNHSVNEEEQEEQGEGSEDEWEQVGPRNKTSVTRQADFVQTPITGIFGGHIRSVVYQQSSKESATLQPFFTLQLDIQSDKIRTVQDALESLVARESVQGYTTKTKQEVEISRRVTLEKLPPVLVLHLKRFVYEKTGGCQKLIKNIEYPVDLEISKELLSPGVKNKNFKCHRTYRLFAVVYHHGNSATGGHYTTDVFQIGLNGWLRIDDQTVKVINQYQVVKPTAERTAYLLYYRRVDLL
For the next test, the target named is T6, USP15 (UniProt Q9Y4E8).
T6 sequence (whole entry): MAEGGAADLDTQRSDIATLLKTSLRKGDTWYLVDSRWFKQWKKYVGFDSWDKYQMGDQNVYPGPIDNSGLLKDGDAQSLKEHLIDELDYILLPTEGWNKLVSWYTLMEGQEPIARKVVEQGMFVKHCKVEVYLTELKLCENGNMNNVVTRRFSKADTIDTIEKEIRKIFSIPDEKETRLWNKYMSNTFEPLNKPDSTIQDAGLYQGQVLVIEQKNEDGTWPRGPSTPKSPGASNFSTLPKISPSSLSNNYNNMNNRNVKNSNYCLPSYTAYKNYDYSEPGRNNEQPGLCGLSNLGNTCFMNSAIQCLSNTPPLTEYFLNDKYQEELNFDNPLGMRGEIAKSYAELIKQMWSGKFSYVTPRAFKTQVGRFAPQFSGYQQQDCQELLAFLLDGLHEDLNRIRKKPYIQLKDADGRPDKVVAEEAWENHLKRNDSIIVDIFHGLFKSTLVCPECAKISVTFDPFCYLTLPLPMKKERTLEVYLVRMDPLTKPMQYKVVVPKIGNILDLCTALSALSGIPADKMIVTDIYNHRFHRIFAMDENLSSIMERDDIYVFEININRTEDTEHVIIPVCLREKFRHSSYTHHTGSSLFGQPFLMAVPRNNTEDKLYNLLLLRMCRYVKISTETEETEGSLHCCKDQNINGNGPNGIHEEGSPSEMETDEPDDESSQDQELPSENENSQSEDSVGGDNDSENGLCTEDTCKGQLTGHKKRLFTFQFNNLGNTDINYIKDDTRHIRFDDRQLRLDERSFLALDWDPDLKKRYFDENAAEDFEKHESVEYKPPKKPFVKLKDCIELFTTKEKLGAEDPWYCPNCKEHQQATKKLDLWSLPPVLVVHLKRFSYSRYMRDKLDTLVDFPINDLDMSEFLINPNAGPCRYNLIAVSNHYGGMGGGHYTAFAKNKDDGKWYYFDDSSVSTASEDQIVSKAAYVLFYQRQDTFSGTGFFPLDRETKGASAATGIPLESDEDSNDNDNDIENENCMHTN
In outline:
as §1

The next test concerns the target USP16 (UniProt Q9Y5T5). In outline: as §1

Molecules are shown by their SMILES. Values without a mark were called inactive.

Chain of USP16 (Q9Y5T5 whole entry, looked up): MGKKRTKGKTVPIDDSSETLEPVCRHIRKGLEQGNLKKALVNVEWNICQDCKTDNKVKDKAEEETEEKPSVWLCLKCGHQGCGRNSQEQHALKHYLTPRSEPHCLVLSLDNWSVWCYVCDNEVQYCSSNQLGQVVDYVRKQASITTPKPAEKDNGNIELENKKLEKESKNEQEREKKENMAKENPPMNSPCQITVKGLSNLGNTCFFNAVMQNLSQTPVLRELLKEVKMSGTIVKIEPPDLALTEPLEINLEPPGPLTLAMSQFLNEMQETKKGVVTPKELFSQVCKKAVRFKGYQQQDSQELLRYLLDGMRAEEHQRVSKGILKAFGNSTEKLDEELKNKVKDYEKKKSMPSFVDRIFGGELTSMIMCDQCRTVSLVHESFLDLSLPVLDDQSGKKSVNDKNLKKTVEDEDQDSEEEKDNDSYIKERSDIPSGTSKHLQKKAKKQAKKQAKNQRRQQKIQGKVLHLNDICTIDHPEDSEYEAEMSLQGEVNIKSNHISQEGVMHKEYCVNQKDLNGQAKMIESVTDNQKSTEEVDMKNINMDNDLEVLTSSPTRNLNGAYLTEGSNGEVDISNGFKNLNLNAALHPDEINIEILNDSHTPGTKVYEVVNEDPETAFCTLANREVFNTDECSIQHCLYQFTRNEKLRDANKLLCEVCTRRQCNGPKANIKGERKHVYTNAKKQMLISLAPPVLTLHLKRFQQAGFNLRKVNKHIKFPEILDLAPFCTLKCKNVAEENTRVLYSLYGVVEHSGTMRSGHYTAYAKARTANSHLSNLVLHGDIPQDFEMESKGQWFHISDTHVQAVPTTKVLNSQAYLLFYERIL

With `Cc1c(NC(=O)CCl)c(=O)n(-c2ccccc2)n1C`, the “log2 ratio of Biotin-Ahx-Ub-VS probe labelling” value (“log2 ratio” below) was -0.0267 in the test with OTUD6B; -0.0828 in the test with OTUD7B; 0.192 with PRPF8; -0.0588 in the test with PSMD7; -1.04 (active) with UCHL1; 0.0974 with UCHL3. The “log2 ratio” value in the test with UCHL5 was -0.143; in the test with USP10, -0.099; with USP15, -0.102; with USP16 it was -0.462.
For the compound `NC(=O)C1CCCCN1C(=O)CCl` (stereo not given), the “log2 ratio” value with OTUD6B is -0.175; with OTUD7B it was -1.65 (active); in the test with PRPF8, -0.153; in the test with PSMD7, -0.146; with UCHL1, -1.52 (active); in the test with UCHL3, 0.215. Moreover, the “log2 ratio” value in the test with UCHL5 is -0.42; with USP10, -0.0331; in the test with USP15, -0.0982; with USP16, 0.0843.
In the case of `CCN(Cc1ccc(C#N)cc1F)C(=O)CCl`, the “log2 ratio” value is -0.409 with OTUD6B; -0.641 in the test with OTUD7B; 0.0668 in the test with PRPF8; -0.234 in the test with PSMD7; -1.35 (active) in the test with UCHL1; 0.0414 in the test with UCHL3. In addition, the “log2 ratio” value is -0.5 in the test with UCHL5, -0.11 in the test with USP10, -0.275 with USP15 and 0.17 with USP16.
Turning to `O=C(CCl)NC1CCC2(CC1)OCCO2`, the “log2 ratio” value in the test with OTUD6B was -0.272; with OTUD7B, -0.893; with PRPF8, -0.267; with PSMD7, -0.147; with UCHL1, -1.25 (active); in the test with UCHL3 it was -0.0419. The “log2 ratio” value was -0.477 with UCHL5, -0.165 with USP10, -0.308 in the test with USP15 and -0.00437 with USP16.
With `O=C(CCl)N1CCN(c2nc3ccccc3o2)CC1`, the “log2 ratio” value was -0.147 with OTUD6B; -0.25 with OTUD7B; 0.299 with PRPF8; -0.247 with PSMD7; -1.49 (active) with UCHL1; -0.125 in the test with UCHL3. Further, the “log2 ratio” value was -0.319 with UCHL5, -0.131 with USP10, -0.407 with USP15 and -0.379 in the test with USP16.
Take `O=C(CCl)N1c2ccccc2NC(=O)C12CCCC2`: the “log2 ratio” value with OTUD6B was -0.0738; in the test with OTUD7B it was -0.0903; with PRPF8 it was -0.16; with PSMD7 it was 0.0949; with UCHL1, -0.493; with UCHL3, 0.749. Further, the “log2 ratio” value with UCHL5 was -0.148; in the test with USP10, -0.393; with USP15, 0.113; in the test with USP16 it was 0.103.
For `O=C(CCl)NCCc1ccc(F)cc1`, the “log2 ratio” value was 0.0481 in the test with OTUD6B; -0.435 with OTUD7B; -0.0623 with PRPF8; 0.0236 with PSMD7; -1.09 (active) with UCHL1; 0.132 with UCHL3. Moreover, the “log2 ratio” value was -0.0307 with UCHL5, -0.0913 in the test with USP10, -0.0724 in the test with USP15 and 0.107 in the test with USP16.
